# How the values were obtained:
# Assay in all cases: PBM binding z-score (relative to random genomic background probes); higher = stronger binding; sequences stand for … in GC…GCGATTGACAGCGTAGAATGAAGG
# [1] = tested on: RARb homodimer (NR concentration 270 nM)
# Outline: (§1)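 The probes on custom Agilent 4×180K protein-binding microarrays were double-stranded, with 34-nt variable regions bearing direct-repeat seeds, single-nucleotide variants, half-site ablations and random human genomic background sequences. Incubation lasted 1 h with ligand-free nuclear receptor dimers in PBS pH 7.4, 2% milk, 0.02% Triton X-100, 1 mM DTT, 0.2 mg/mL BSA and 0.4 mg/ml salmon testes DNA. Antibodies against each partner (one per run) detected bound dimers, and fluorescence scans were regression-normalized. Binding z-scores take the random background probes as reference.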
# [2] = tested on: RARg:RXRa (NR concentration 270 nM, RXRa partner concentration 90 nM)
# Outline: as §1
# [3] = tested on: RARg homodimer (NR concentration 270 nM)
# Outline: as §1
# [4] = tested on: RXRa DBDmut IVT, anti-RXR (DBD mutation: RXRa K156A/R161A, NR concentration 90 nM)
# Outline: as §1
# [5] = tested on: RXRa homodimer (NR concentration 180 nM)
# Outline: as §1
# [6] = tested on: THRa:RXRa (NR concentration 90 nM, RXRa partner concentration 90 nM)
# Outline: as §1
# [7] = tested on: THRa homodimer (NR concentration 90 nM)
# Outline: as §1
# [8] = tested on: VDR homodimer (NR concentration 270 nM)
# Outline: as §1
Sequence,PBM binding z-score [1],PBM binding z-score [2],PBM binding z-score [3],PBM binding z-score [4],PBM binding z-score [5],PBM binding z-score [6],PBM binding z-score [7],PBM binding z-score [8]
CCTATTAGTTCACCATAAGGGCAACCGAAGCTCG,3.48,4.31,2.61,2.82,1.69,3.37,1.73,2.41
GCAGACGGGTGAAACGCAGGTAACTCAGGGTGGC,-0.28,0.482,-0.283,-1.07,0.49,1.3,-0.706,-0.68
CCTACTGGGGCAGAAAGGTTACCATACCATCCGG,2.22,1.62,1.59,-1.01,1.56,0.807,-0.439,-0.187
TCTTGTAGATCAAGAGGAGGTTAAGAAAGATCGA,0.486,0.616,0.204,0.251,0.72,0.611,-0.142,-0.158
ATCTCTAGGTAAGACTCAGTTCAGGGAAGAACGC,0.949,0.767,0.451,0.408,0.569,1.12,0.955,1.72
CGTCCAAGGTCAGCAGGTCAGTGATAGCGACGTG,5.02,6.25,7.22,2.59,5.26,3.84,2.31,1.75
ATTTCTAGGTAAAGATAGTTCAGTGAATGCAAAT,0.935,0.671,0.813,0.38,0.418,1.02,0.00694,0.94
CTCGAAAGGTCGGTTGAGGTGAGTATACGGATAA,2.15,2.63,2.54,0.556,1.95,5.09,1.33,0.68
TCATATAGGTAAATGCTAGCTGAAAGTCCGATCT,-0.406,0.14,0.178,1.68,0.565,-0.388,-0.402,0.142
CAGCCTAGGTCAGGGCCAGTATCGGAGGAACGTT,2.85,3.16,4.2,-0.106,1.55,1.96,0.58,-0.476
CGTCAAAGTTCAAGGTAACGCAACAGAAAGCAGC,3.59,5.16,6.13,4.31,4.24,2.97,1,3.74
CGTCCAAGGTCATAGGTCAGTGAAGAGATGACGG,4.84,6.97,6.86,3.61,8.18,4.31,2.65,3.51
CACACTAGGTCACCGGAAGGTCAAAGTCCGCATG,5.83,8.21,7.39,2.24,6.53,4.79,3.54,3.61
GCTAGTAGATCAAGGTTAAGAAAGACTAAGCTAA,0.204,0.392,0.168,-0.105,0.832,1.01,-0.473,-0.442
CAAACTAGGTCAAGGTCAAAGCCGGTTTGTGCCA,5.03,6.1,6.74,2.67,5.67,4.39,3.5,3.55
ACTATTAGTTGAGACGAGGGCAACCAATAGGTTG,1.29,0.956,0.987,0.665,0.753,2.89,0.217,0.676
CAAACTAGGTCACCGGACGGTCAAAGTCCGCATG,4.41,6.71,6.04,1.41,4.05,3.5,1.73,1.1
CAAACTAGGTCACAGAGATCAAAGTCCGTGCGTA,3.1,4.52,4.87,1.59,3.84,3.28,1.27,0.964
ATATGTAGGTTAAATCCGGGTCATTCAGGCTATG,3.23,4.91,2.25,1.1,3.3,4.46,2.71,2.5
GCTATTAGTTGAAAGGGCACCCGAATGATTCTCG,1.78,1.18,1.03,1.06,1.43,0.64,0.229,0.843
CGTCCAAGGTCAAGGTCTGTGAAAGAGACTCGAA,3.88,6.09,6.55,3.21,5.2,3.83,2.46,1.78
ACTAGTTGGTCAGCTGAGGTCACTCACAATTCGG,4.24,3.48,3.38,1.11,3.13,4.98,4.9,2.68
AATACAGGTTCATCGTAGGCCAGAGTACGCACAG,1.46,2.54,1.39,4.66,3.17,3.66,0.0172,5.45
TCTAGTAGGCCAGAGGGTCACTCAAGAGGTACGG,2.95,2.83,2.16,0.571,2.75,1.74,0.0135,0.631
GCTAACAGGCCATTTGGGTCACTCAATGACGGGC,2.13,1.1,1.63,0.69,1.06,2.13,0.884,0.601
TCTATTAGGTGATTAGGGCAACCGAAACAGCGGA,1.1,1.09,1.02,0.665,0.927,1.24,0.68,0.277
ACTTACGGGTCAATGAGGTTATAGCACGCGTATA,3.59,5.05,4.75,2.58,6.03,4.16,1.57,3.35
TCGAGTTGGTTAGGGGCATTCAGAATGGCGTCGA,0.661,-0.158,-0.398,1.95,0.163,0.835,0.169,3.32

# From the supplement of paper PMC6555819
